Screening results deposited in PubChem BioAssay by National Center for Advancing Translational Sciences (NCATS).
PMP22 txn prim = modulators of PMP22 gene transcription in S16 Schwann cells. Potency, µM (top dose mostly 57.5 µM), for inactives: at the highest dose activity change, negative = inhibition, hits mostly inhibitors. hit rate 2% among 43,000. S16 Pmp22-F2sN Schwann cells, FLuc/NLuc coincidence luminescence, 24 h; active = clear falling dose curves in both reporters; inconclusive = both reporters move, but less clearly or upward; inactive = either reporter flat; the % is the NLuc reporter signal
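qHTS, 1536-well. Cells seeded, compounds added by pin tool, 24 h 37C. Nano-Glo reagent 1 (lysis/FLuc), 10 min RT, read; Stop&Glo, 10 min RT, read NLuc.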
p53null 39C kill = selectivity test: cytotoxicity in p53 null cells, nonpermissive temperature; H1299 p53-null (neo) cells, 39C, ATPlite viability, 24 h; Potency, µM (doses to about 46.1 µM), inactives show at the highest dose activity, negative = cell killing, actives largely listed as cytotoxic; hit rate 0.97% among 55,000;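 note: 0% = DMSO only and -100% = full killing by 100 µM tamoxifen; nearly all actives have a fitted effect of over 50% in size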
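Cells seeded at 600/well, 37C overnight. Compound added (up to 46 uM), plates shifted to 39C for 24 hr. ATPlite added, luminescence read after 20 min at room temperature.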
OvCa metastasis = inhibitors of ovarian cancer cell adhesion and invasion in omental model. SKOV3ip1-GFP adhesion/invasion on 3D omental model, fluorescence. Potency, µM (highest dose often 45.8 µM), inactives show top-dose activity change, negative = inhibition, actives largely listed as inhibitors. hit rate 0.1% among 46,000. AID 1963576;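 note: plate controls were DMSO wells for no effect and tomatine positive control wells for full effect; nearly all actives have a fitted effect of over 65% in size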
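qHTS, 4-pt dose (0.36-46 umol/L); SKOV3ip1-GFP, 1,200 cells/well, no FBS; primary omental fibroblast/mesothelial co-culture 48 h pre-grown; 2 h RT + 16 h 37 C; PBS wash, 4% PFA; GFP count 488/509 nm.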
pS6 MEF inh = mTORC1 pathway inhibition measured by phospho-rpS6; Tsc2-/- p53-/- MEF, phospho-rpS6 immunofluorescence/PI, 24 h; Potency, µM (titrated, usually from 38.3 µM), inactives show at the highest dose activity change, negative = inhibition, usual class: inhibitors; hit rate 0.78% among 44,000;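 note: plate controls were DMSO for no effect and rapamycin for full effect; nearly all actives have a fitted effect of over 50% in size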
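Immunofluorescence of rpS6 phosphorylation in Tsc2-/-, p53-/- MEFs after 24 h compound exposure, normalized to propidium iodide signal. Activity is expressed as % positive cells, thresholded with 7.5 nM rapamycin.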
p53null 32C kill = p53 null cell cytotoxicity, permissive temperature | H1299-neo p53 null cells, ATP luminescence, 24 h, 32C | Potency, µM (series often up to 46.1 µM), without a hit: at the highest dose activity change, negative = cytotoxicity, most hits filed as cytotoxic | hit rate 0.62% among 55,000;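 note: 0% = DMSO only and -100% = full killing by 100 µM tamoxifen; nearly all actives have a fitted effect of over 55% in size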
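Cells lacking p53 (H1299-neo) are plated at 600 per well and allowed to settle overnight at 37C. Test compounds (up to 46 uM) are added and held 24 hours at 32C, then ATP is quantified by luminescence.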
S16 viability = S16 Schwann cell cytotoxicity | Potency, µM (doses to about 57.5 µM), for the others: top-dose activity change, negative = cytotoxicity, usual class: cytotoxic | S16 Pmp22-F2sN Schwann cells viability, CellTiter-Glo, 24 h | hit rate 0.48% among 43,000; note: nearly all actives have a fitted effect of over 65% in size
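Used to flag compounds lowering reporter output through toxicity, this quantitative HTS measures ATP-based CellTiter-Glo luminescence in S16 Pmp22-F2sN Schwann cells after 24 h compound exposure at 37C.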
Numbers without * were called inactive; i = inactive; ? = inconclusive; . = no result shown. Most compounds without a hit are left out; they make up all but 3% or so of the library. Unless noted, calls come from the whole dose curve; as a rule, active = well fitted curve in the direction sought with a large enough effect; inconclusive = small, poorly fitted or top-dose-only effect, or another doubt; inactive = no such curve, though single readings can be large; an effect the other way counts as inactive or inconclusive. Unless noted, % is set by controls: 0 for no effect and ±100 for the full control effect; potency is the fitted concentration of half-maximal effect.

SMILES	PMP22 txn prim	p53null 39C kill	OvCa metastasis	pS6 MEF inh	p53null 32C kill	S16 viability
Fc1ccc(-c2cn3cc(Cc4ccccc4Cl)sc3n2)cc1	-4%	7.9µM*	-30%	-3%	?	-1%
Cc1ccc(S(=O)(=O)Nc2ccc(-c3cn4ccc(C)cc4n3)cc2)cc1	.	8%	.	.	.	.
CCCCN(C)CCCNC(=O)C1CCN(c2nc3ccc(CC)cc3s2)CC1	?	13µM*	?	18µM*	?	?
CCc1ccccc1NS(=O)(=O)c1ccc2oc(=O)c3ncn(C)c3c2c1	.	11%	i	1%	-9%	.
CCOC(=O)c1c(-c2ccccc2)csc1NC(=O)c1nc(S(=O)(=O)CC)ncc1Cl	4.5µM*	?	?	?	13%	11µM*
CCc1ccc(-n2c(SCc3ccccc3Cl)nc3[nH]ncc3c2=O)cc1	?	18µM*	?	-9%	?	?
CN1CCN(c2ncc(-c3cc(Cl)cc(Cl)c3Cl)c(N)n2)CC1	.	.	3%	.	.	.
O=C(Cn1nc(C(F)(F)F)c2c1CCCC2)Nc1cccc(Cl)c1	?	?	-10%	-18%	11%	20µM*
CCc1ccc(C(=O)NC(=S)Nc2ccc3c(c2)OCCO3)cc1	.	.	.	.	-23%	.
CON=C(C(=O)N[C@@H]1C(=O)N2C(C(=O)O)=C(Cn3ccc(=N)n3CCO)CS[C@H]12)c1csc(N)n1	.	.	-9%	.	.	.
CC(C)(C)COc1ccc(-n2cc(C(=O)O)cn2)cc1C#N	.	.	11%	.	.	.
C[C@H](NCc1ccc2c(c1)nc(NC(=O)c1ccc(-c3cn[nH]c3)s1)n2CCc1ccccc1)C(C)(C)C	.	.	19µM*	.	.	.
O=C(Nc1cccc(Cl)c1)c1c(NC(=O)C(F)(F)F)sc2c1CCCC2	13µM*	?	?	-9%	?	?
NC(=O)c1ccc(-c2nc(-c3ccc4c(c3)OCCO4)c(-c3ccccn3)[nH]2)cc1	.	.	7%	.	.	.
O=C(CSc1nc(-c2ccccc2)[nH]c1-c1ccccc1)Nc1ccc2c(c1)OCO2	?	?	-12%	?	11%	35µM*
Cc1ccc(Nc2cc(-c3cccc(N4C(=O)c5ccccc5C4=O)c3)ncn2)cc1NS(C)(=O)=O	.	.	-12%	.	.	.
OC[C@H]1O[C@@H](Oc2ccc(O)cc2)[C@H](O)[C@@H](O)[C@H]1O	.	.	11%	.	.	.
O=C(O)C1=CC(O)C(O)[C@H](O)C1 (stereo partly specified)	.	.	-14%	.	.	.
CCCCN(CC)C(=O)CSc1nc2n[nH]c(C)c2c(=N)n1-c1cccc(Cl)c1	13µM*	13%	-9%	-3%	7%	?
O=C(NC1CCCCC1)/C(=C/c1ccc(Cl)cc1)NC(=O)c1ccccc1	?	22%	-14%	15µM*	6%	?
CN(C1CCc2c(c3ccccc3n2CC(=O)O)C1)S(=O)(=O)c1ccc(F)cc1 (stereo unspecified)	.	.	-34%	.	.	.
CCOc1ccc(NC(=O)c2oc3ccccc3c2NC(=O)c2c(F)cccc2F)cc1	-6%	3%	i	-23%	-13%	-3%
COc1ccc2nc(-c3cccc(N)c3)[nH]c2c1	.	8.9µM*	.	.	10µM*	.
COc1cc2c(N3CCN(C(=O)Nc4ccc(OC(C)C)cc4)CC3)ncnc2cc1OCCCN1CCCCC1	.	.	-10%	.	.	.
